Rows were chosen to be rich in hits. Some 2.3% of all compounds tested hit in one or more screens of this group.
FUS suppressor: rescues growth of FUS-expressing yeast; S. cerevisiae FUS-expressing, growth rescue, OD600, 24 h; Potency, µM (highest dose often 76.6 µM), usual class: activators; hit rate 0.24% among 390,000; also: nearly all actives have a fitted effect of over 55% in size
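Yeast FUS proteinopathy model; galactose-induced FUS (2%), starting OD 0.005. Cpds in dilution series, 24hr, 30C, 99% humidity. Abs 600 nm growth. Pos ctrl CP55940 (top 92uM final); neg ctrl DMSO.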
CCT modulator: modulators of cytosolic chaperonin (CCT/TRiC) activity. purified chaperonin ATPase assay, HTRF ADP detection, 30 min. activity change, % (test concentration not listed), hits read low. hit rate 0.3% among 360,000. AID 651819; in the data active = activity change below about -30%
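Enzyme 40 or 20 nM (batch-dependent) in Tris pH 7.4/KCl/MgCl2/DTT; cpd 76 uM single point; ATP 10 uM; 30 min 37 °C; Transcreener ADP HTRF detection, 30 min RT; ratio 665/615.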
Abeta rescue: compounds reversing amyloid beta toxicity in yeast; Potency, µM (top dose mostly 46.1 µM), actives largely listed as activators; hit rate 0.063% among 410,000; yeast expressing A-beta42, growth rescue, OD600, 48 h; response scale: 0% DMSO, 100% iron-clioquinol control; also: nearly all actives have a fitted effect of over 55% in size
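Growth rescue measured by 600 nm absorbance after 48 h yeast culture at 30 C with compound. Values normalized between DMSO and an equimolar ferric chloride plus clioquinol control.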
MmCpn inh: inhibitors of Methanococcus maripaludis chaperonin TRiC (MmCpn); purified Mm-Cpn ATPase, ADP Transcreener TR-FRET; Potency, µM (doses to about 76.9 µM), hits mostly inhibitors; hit rate 0.031% among 330,000; AID 504842; also: nearly all actives have a fitted effect of over 80% in size
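Inhibition of chaperonin ATP hydrolysis is measured as reduced ADP production, detected by competitive TR-FRET in which signal falls with ADP. Final enzyme 25 nM and ATP 10 uM, reacted 30 min at 37°C.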
aSyn yeast inh: rescues yeast growth from alpha-synuclein toxicity; Potency, µM (doses to about 46.1 µM), usual class: activators; hit rate 0.14% among 370,000; AID 652106; Yeast expressing alpha-synuclein, growth rescue, BacTiter-Glo, 24 h; also: nearly all actives have a fitted effect of over 65% in size
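Rescue of yeast growth: cells expressing toxic alpha-synuclein, induced in galactose at OD600 0.02, incubated with compound 24 h at 30 C. ATP luminescence quantified growth; inhibitors of toxicity appear as activators.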
TDP-43 yeast inh: rescues yeast growth from TDP-43 toxicity | TDP-43 expressing yeast growth rescue, BacTiter-Glo, 24 h | Potency, µM (series often up to 46.1 µM), usual class: activators | hit rate 1.8% among 410,000; also: nearly all actives have a fitted effect of over 50% in size
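Growth rescue of TDP-43-toxic yeast measured as ATP luminescence (BacTiter-Glo). Cells grown to mid-log in raffinose, induced in galactose at OD600=0.02, exposed to compound 24 hr at 30 deg C.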
Numbers stand for hits; – = inactive; ? = inconclusive; · = no result given; [ ] = remark or other dose. Unless noted, calls follow the shape of the dose curve; as a rule, active = well fitted curve in the direction sought with a large enough effect; inconclusive = small, poorly fitted or top-dose-only effect, or another doubt; inactive = no such curve, though single readings can be large; an effect the other way counts as inactive or inconclusive.

SMILES	FUS suppressor	CCT modulator	Abeta rescue	MmCpn inh	aSyn yeast inh	TDP-43 yeast inh
O=C1C(N2CCOCC2)=C(n2nnc3ccccc32)C(=O)c2ccccc21	–	–	–	–	–	22µM
Cc1cccc(-c2nc(CCNC(=O)c3ccco3)cs2)c1	–	–	–	·	–	?
Cc1ccccc1CN1CCc2c(OCC(=O)N3CCCc4ccccc43)cccc2C1=O	–	–	–	–	–	13µM
COc1ccccc1NC(=O)CSc1ccc(-c2ccccn2)nn1	–	–	?	–	–	22.4µM
Cc1ccc(S(=O)(=O)N[C@@H](Cc2ccccc2)C(=O)CCl)cc1	–	–	–	–	–	3.16µM
Clc1ccccc1N/N=C/c1ccc2c(c1)OCO2	–	–	–	–	–	18µM
COc1cccc(/C=C2\CCc3ccccc3C2=O)c1	–	–	–	–	–	–
COc1ccc(-c2csc(C(O)c3ccc(F)c(F)c3)n2)cn1 (stereo not given)	–	–	?	·	?	22µM
CCOC(=O)c1ccc(NC(=O)c2ccccc2N(C)S(=O)(=O)c2ccccc2)cc1	·	–	–	–	–	35µM
CCOC(=O)c1cc(-c2ccccc2)sc1NC(=O)CC(C)C	–	–	–	–	–	–
CCCC(=O)N1CCC(NS(=O)(=O)c2ccc3c(c2)CCN3C(C)=O)CC1	–	·	·	·	·	·
COc1ccc(N2CCN(CCCNC(=O)Cn3c(=O)c4cccn4c4cccnc43)CC2)c(OC)c1	–	·	·	·	·	·
CC(C)c1ccc(N(CC(=O)N2CCN(Cc3ccccc3)CC2)S(C)(=O)=O)cc1	–	-95	–	–	–	–
CC1(Cc2ccccc2OC(F)(F)F)C(=O)Nc2ccc(-c3ccsc3)cc21 (stereo not given)	–	–	–	·	–	20µM
O=C(c1cc(COc2cccc(C(F)(F)F)c2)on1)N1CCCC1	–	–	–	·	–	?
Nc1nc(SCC(=O)Nc2cc(-c3ccccc3)nn2-c2ccccc2)n[nH]1	–	-97	–	–	–	–
